# Source: PubChem BioAssay (Tox21)
# Records with an inconclusive call do not appear. More than one record can exist for a structure, and the calls need not agree. Activity calls are given as the source filed them. Unless noted, calls follow the shape of the full dose curve.
# Test system: not listed separately
# Experiment: qHTS assay to identify small molecule agonists of the estrogen related receptor signaling pathway with the pleiotropic PPARgamma coactivator (PGC) from Tox21 10K library (AID 1224842; active = well fitted activation curve with a large enough effect in the repeat runs; also: nearly all actives have a fitted effect of over 15% in size)
# Details: PGC/ERR reporter cell line, luciferase ONE-Glo, 18 h; series mostly up to 92.4 µM; activation: at the top concentration
# Procedure, shortened: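 PGC/ERR reporter cell line, 2,000 cells per well, incubated 6 h at 37 C before 23 nL compound in DMSO was added. After 18 h at 37 C, One-Glo luminescence read following 30 min at room temperature.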
# % is scaled to controls: 0 for no effect and ±100 for the full control effect.
SMILES,activation,outcome
C[C@](N)(Cc1ccc(O)cc1)C(=O)O,-0.549% [at 8.39 µM] (inactive),–
COC(=O)[C@@H](N)Cc1ccc(O)c(O)c1,-0.107% [at 42.5 µM] (inactive),–
CN(C)CCCN1c2ccccc2CCc2ccc(Cl)cc21,–,inactive
CC(C)(c1ccc(O)cc1)c1ccc(O)cc1,–,inactive
CCn1nc(C(=O)O)c(=O)c2cc3c(cc21)OCO3,0.45% [at 42.5 µM] (inactive),–

# Target: Thyrotropin receptor (Homo sapiens) (UniProt P16473)
# Sequence (P16473 whole entry, looked up): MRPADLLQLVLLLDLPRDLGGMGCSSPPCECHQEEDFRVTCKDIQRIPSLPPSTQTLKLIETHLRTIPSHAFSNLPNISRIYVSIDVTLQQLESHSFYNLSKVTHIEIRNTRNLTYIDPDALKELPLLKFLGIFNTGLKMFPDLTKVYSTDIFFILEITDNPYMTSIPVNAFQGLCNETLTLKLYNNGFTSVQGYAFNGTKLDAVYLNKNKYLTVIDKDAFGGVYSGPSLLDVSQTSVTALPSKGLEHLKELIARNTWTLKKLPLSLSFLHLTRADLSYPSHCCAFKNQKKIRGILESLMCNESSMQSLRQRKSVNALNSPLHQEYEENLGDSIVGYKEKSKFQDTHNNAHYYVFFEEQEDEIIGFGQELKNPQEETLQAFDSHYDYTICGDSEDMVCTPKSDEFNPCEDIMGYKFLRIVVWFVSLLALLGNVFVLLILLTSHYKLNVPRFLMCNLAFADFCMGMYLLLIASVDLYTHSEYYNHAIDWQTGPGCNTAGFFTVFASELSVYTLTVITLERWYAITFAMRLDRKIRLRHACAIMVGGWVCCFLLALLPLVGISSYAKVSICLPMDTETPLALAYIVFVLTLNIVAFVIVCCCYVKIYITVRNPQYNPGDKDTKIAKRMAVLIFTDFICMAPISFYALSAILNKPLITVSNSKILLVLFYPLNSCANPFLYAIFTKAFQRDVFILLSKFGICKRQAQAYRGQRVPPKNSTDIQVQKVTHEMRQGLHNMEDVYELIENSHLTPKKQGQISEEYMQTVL
# Experiment: qHTS assay to identify small molecule agonists of the thyroid stimulating hormone receptor (TSHR) signaling pathway (AID 1224843); also: nearly all actives have a fitted effect of over 45% in size; also: potency is read from the fitted curve at half-maximal effect
# Details: TSHR-HEK293 cells, cAMP HTRF, agonist mode, 30 min; series mostly up to 42.5 µM; activation: at the top concentration
# Procedure, shortened: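 Agonist-mode screen: TSHR HEK293 cells received test chemicals for half an hour at room temperature, then HTRF cAMP detection reagents for one hour prior to fluorescence measurement. Each chemical ran as a 15-concentration series, triplicated.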
SMILES,activation,Potency
C[C@](N)(Cc1ccc(O)cc1)C(=O)O,-7.31% [at 8.39 µM] (inactive),–
C1OCOCO1,-4.38% [at 92.4 µM] (inactive),–
O=C1CCCCCCCCCCCN1,–,inactive
CCOC(=O)CC(C)=O,7.57% [at 92.4 µM] (inactive),–
NC(=O)c1cn(Cc2c(F)cccc2F)nn1,-4.79% (inactive),–
CCN(CC)CCNC(=O)c1cc(S(C)(=O)=O)ccc1OC,-11.6% (inactive),–
OC[C@]1(O)OC[C@@H](O)[C@H](O)[C@@H]1O,–,inactive
CCCCC/C=C\CCC=O,-4.91% [at 92.4 µM] (inactive),–
C=C1CC[C@H]2C[C@@H]1C2(C)C,-17.1% [at 92.4 µM] (inactive),–
CC(C)(O)C#CC(C)(C)O,-2.88% [at 92.4 µM] (inactive),–
COC(=O)[C@@H](N)Cc1ccc(O)c(O)c1,2.43% (inactive),–
CC[N+](C)(C)c1cccc(O)c1,-1.42% (inactive),–
CN(C)CCCN1c2ccccc2CCc2ccc(Cl)cc21,-21.7% (inactive),–
CCN1CCC[C@H]1CNC(=O)c1c(O)c(Cl)cc(Cl)c1OC,7.33% (inactive),–
CCN(Cc1ccncc1)C(=O)C(CO)c1ccccc1 (stereo unspecified),0.522% (inactive),–
COC(=O)C1=C(C)NC(C)=C(C(=O)OC)C1c1ccccc1[N+](=O)[O-],–,54.5 µM (active) and inactive

SMILES,activation,Potency
Cc1[nH]c(=O)c(C#N)cc1-c1ccc2nccn2c1,22.1% (inactive),–
O=C1NC(=O)[C@@]2(CCOc3ccc(F)cc32)N1,0.107% (inactive),–
Nc1cc(=O)[nH]c(N)n1,2.6% (inactive),–
O=C(O)CN(CCOCCOCCN(CC(=O)O)CC(=O)O)CC(=O)O,-8.79% [at 0.349 µM] (inactive),–
NCCc1cnc[nH]1,-0.0808% (inactive),–
Brc1c(NC2=NCCN2)ccc2nccnc12,-2.6% (inactive),–
Nc1ccc(S(=O)(=O)Nc2ccnn2-c2ccccc2)cc1,2.62% [at 19 µM] (inactive),–
CC(C)(c1ccc(O)cc1)c1ccc(O)cc1,29.2% [at 92.4 µM] (inactive),–
O=c1n(CCO)c(=O)n(CCO)c(=O)n1CCO,–,inactive
CCn1nc(C(=O)O)c(=O)c2cc3c(cc21)OCO3,7.59% (inactive),–
CN1CCC(=C2c3ccccc3CC(=O)c3sccc32)CC1,-5.54% (inactive),–
CC(=O)OCC(CCn1cnc2cnc(N)nc21)COC(C)=O,5.14% (inactive),–
CCO/C([O-])=N/c1c[n+](N2CCOCC2)no1,2.38% (inactive),–
CCN(CC)CCOCCOC(=O)C1(c2ccccc2)CCCC1,-7.57% (inactive),–
COc1ccc(CCN(C)CCCC(C#N)(c2cc(OC)c(OC)c(OC)c2)C(C)C)cc1OC (stereo unspecified),–,2.11 µM (active)
